Screening data (PubChem BioAssay)
In the library only some 6.5% were active in any assay of this set; here they are far more common.
Giardia kill – kills Giardia lamblia. Giardia lamblia trophozoite viability. activity change, % at 7.66 µM, hits read low. actives 0.15% (n = 340,000). AID 540267; in the data active = activity change below about -80%; inconclusive = between about -30% and that limit;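 also: parasites exposed to compound for two days anaerobically before the ATP read; % is scaled to controls: 0 for no effect and ±100 for the full control effect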
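Anaerobic 48 hrs incubation at 37 deg C of 100 trophozoites/well with test compounds; ATPLite 1-Step luminescence, 15-30 min RT, reports cellular ATP as viability.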
HT1080 IDH1KD tx – kills HT-1080 cells with IDH1 knockdown; actives 2% (n = 360,000); HT-1080 IDH1 knockdown viability, ATP luminescence, 48 h; Potency, µM (titrated, usually from 46.1 µM), for the others: at the highest dose activity, negative = toxicity, usual class: cytotoxic;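 also: potency is read from the fitted curve at half-maximal effect; 0% = DMSO wells and -100% = cell-free medium wells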
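HT-1080-IDH1KD cells (IDH1 knocked down), 750/well in RPMI with 5% FBS, treated with compound 48 h at 37 degrees C. Viability by CellTiter-Glo luminescence, normalised to DMSO and no-cell wells; concentration-response curves classed.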
HT1080NT lethal – kills 2HG-producing HT-1080-NT fibrosarcoma cells | HT-1080-NT fibrosarcoma viability, CellTiter-Glo ATP luminescence, 48 h | Potency, µM (highest dose often 46.1 µM), for the others: top-dose activity, negative = less viability, usual class: cytotoxic | actives 1.6% (n = 360,000) | AID 686970;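 also: NT is the 2HG producing partner of a matched IDH1 knockdown line; potency is read from the fitted curve at half-maximal effect; 0% = DMSO-treated cells and -100% = media-only wells without cells; nearly all actives have a fitted effect of over 55% in size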
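Fibrosarcoma NT cells, 750 per well in 5% FBS RPMI, were exposed to compound for 48 hours. Viability: CellTiter-Glo luminescence.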
HepG2 tox – HepG2 cytotoxicity, counter-screen for TGF-b inhibitors. Potency, µM (titrated, usually from 46.1 µM), inactives show at the top dose activity change, negative = cytotoxicity, usual class: cytotoxic. AID 588856. actives 0.76% (n = 410,000). HepG2 CAGA-GFP viability, ATP luminescence, 18 h; also: potency is read from the fitted curve at half-maximal effect
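HepG2 CAGA-GFP cells (1000/well, DMEM with 1% FBS) received compound, then TGF-beta at 500 pg/mL final, and were incubated 18 hours at 37 degrees C. Viability was read by CellTiter-Glo luminescence. Media-only wells were set as complete cell-killing and DMSO as no toxicity.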
TGFb SMAD3 inh – blocks TGF-b signaling | HepG2 CAGA-GFP TGF-b/SMAD3 reporter, GFP fluorescence, 18 h; TGF-beta stimulated, 500 pg/mL final | Potency, µM (doses to about 46.1 µM), inactives show at the highest dose activity, negative = inhibition, most hits filed as inhibitors | actives 1.2% (n = 410,000) | AID 588855; also: potency is read from the fitted curve at half-maximal effect; % is scaled to controls: 0 for no effect and ±100 for the full control effect; nearly all actives have a fitted effect of over 65% in size
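Smad-responsive CAGA-GFP expression was quantified in HEPG2 cells exposed to compounds and 500 pg/mL final TGF-beta for 18 h at 37 degrees C; unstimulated wells defined full inhibition.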
IL1B secr inh – inhibitors of inflammasome signaling (IL-1 beta secretion); THP-1 LPS/ATP IL-1B secretion, AlphaLISA, 16 h; stronger effect = lower value; activity change, % at 57.5 µM; AID 743279; actives 4.7% (n = 360,000); in the data active = activity change below about -50%; inconclusive = mostly about -30% to -49%; also: % is scaled to controls: 0 for no effect and ±100 for the full control effect
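THP-1 cells pretreated 1 hr with compounds (up to 57.5 uM final), then stimulated with LPS (250 ng/mL final) plus ATP (1.25 mM final); secreted IL-1B measured by AlphaLISA after 16 hr, decreased signal indicating inhibition.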
An asterisk follows results filed as active. Unless noted, calls follow the shape of the dose curve; as a rule, active = well fitted curve in the direction sought with a large enough effect; inconclusive = small, poorly fitted or top-dose-only effect, or another doubt; inactive = no such curve, though single readings can be large; an effect the other way counts as inactive or inconclusive.

How did CCOC(=O)CNS(=O)(=O)c1ccc2c3c(cccc13)C(=O)N2CC do in these assays?
Giardia kill: 11; HT1080 IDH1KD tx: 0%; HT1080NT lethal: 0%; HepG2 tox: -8%; TGFb SMAD3 inh: -3%; IL1B secr inh: -86*

Results for CSc1ncccc1C(=O)OCC(=O)NCc1ccc2c(c1)OCO2 ?
Giardia kill: -15; HT1080 IDH1KD tx: 1%; HT1080NT lethal: -1%; HepG2 tox: 2%; TGFb SMAD3 inh: 2%; IL1B secr inh: 22

Results for COc1cc(-c2coc3c(C(=O)NCc4ccc(OC)c(OC)c4)cccc23)ccc1O ?
HT1080 IDH1KD tx: 3.3µM*; HT1080NT lethal: inconclusive; HepG2 tox: -59%; TGFb SMAD3 inh: inconclusive; IL1B secr inh: -5

Results for COc1ccc(-c2cc(-c3cccs3)c(C#N)c(SCC(=O)NCc3ccco3)n2)cc1 ?
Giardia kill: 9; HT1080 IDH1KD tx: 2.3µM*; HT1080NT lethal: 2.9µM*; HepG2 tox: -2%; TGFb SMAD3 inh: 0%; IL1B secr inh: 15

Results for COc1cccc(N2CCN(c3ncnc4c3[nH]c3ccc(F)cc34)CC2C)c1 (stereo not drawn) ?
Giardia kill: 20; HT1080 IDH1KD tx: 7.3µM*; HT1080NT lethal: 6.5µM*; HepG2 tox: -70%; TGFb SMAD3 inh: inconclusive; IL1B secr inh: -112*

How did CSc1ccc(C(=O)C2CCCN(C(=O)c3cc4cc(F)ccc4[nH]3)C2)cc1 (stereo not drawn) do in these assays?
Giardia kill: 4; HT1080 IDH1KD tx: -22%; HT1080NT lethal: -6%; HepG2 tox: -22%; TGFb SMAD3 inh: -10%; IL1B secr inh: -63*

What do the screens show for `CC(=O)[C@]1(O)Cc2c(O)c3c(c(O)c2[C@@H](O[C@H]2C[C@H](N)[C@H](O)[C@H](C)O2)C1)C(=O)c1ccccc1C3=O`?
Giardia kill: -11; HT1080 IDH1KD tx: 0.33µM*; HT1080NT lethal: 3.3µM*; HepG2 tox: -107%; TGFb SMAD3 inh: 28%; IL1B secr inh: -106*

Results for O=C1N=c2ccccc2=C1c1c(O)n(-c2cccc(F)c2)[nH]c1=O ?
Giardia kill: 3; HT1080 IDH1KD tx: -1%; HT1080NT lethal: 0%; HepG2 tox: -9%; TGFb SMAD3 inh: 19%; IL1B secr inh: -3

How did C/C(CC(=O)Nc1ccc2c(c1)OCCO2)=N\NC(=O)COc1ccccc1C do in these assays?
Giardia kill: -22; HT1080 IDH1KD tx: -5%; HT1080NT lethal: 3%; HepG2 tox: -4%; TGFb SMAD3 inh: 3%; IL1B secr inh: 10

Results for CCCCCCCCCc1nc2sc3c(c2c(=O)n1NC(=O)c1ccccc1[N+](=O)[O-])CC(C)(C)OC3 ?
Giardia kill: 30; HT1080 IDH1KD tx: inconclusive; HT1080NT lethal: inconclusive; HepG2 tox: -55%; TGFb SMAD3 inh: inconclusive; IL1B secr inh: -74*

How did O=C(/C(=C/O)N=Nc1cccc(C(F)(F)F)c1)c1ccccc1 do in these assays?
Giardia kill: -9; HT1080 IDH1KD tx: -23%; HT1080NT lethal: inconclusive; HepG2 tox: -6%; TGFb SMAD3 inh: inconclusive; IL1B secr inh: -95*

What do the screens show for `COc1ccc(NC(=S)NC(=O)/C=C/c2ccc(F)cc2)cc1`?
Giardia kill: 23; HT1080 IDH1KD tx: 6%; HT1080NT lethal: 15%; HepG2 tox: -7%; TGFb SMAD3 inh: -9%; IL1B secr inh: -3

Results for O=c1[nH]c(CN2CCN(c3ccccc3Cl)CC2)nc2ccsc12 ?
Giardia kill: 17; HT1080 IDH1KD tx: -8%; HT1080NT lethal: -4%; HepG2 tox: -31%; TGFb SMAD3 inh: -15%; IL1B secr inh: 9

Results for Cc1cc(NC(=O)c2ccccc2Cl)c(C(C)C)cc1O ?
Giardia kill: 6; HT1080 IDH1KD tx: 8%; HT1080NT lethal: 4%; HepG2 tox: -4%; TGFb SMAD3 inh: 0%; IL1B secr inh: 10

How did c1nnnn1C12CC3CC(CC(C3)C1)C2 do in these assays?
Giardia kill: -21; HT1080 IDH1KD tx: 20%; HT1080NT lethal: 17%; HepG2 tox: -4%; TGFb SMAD3 inh: -14%; IL1B secr inh: 14

Results for O=C(NC1CCOc2ccccc21)c1ccc(=O)[nH]c1 (stereo not drawn) ?
Giardia kill: -9; HT1080 IDH1KD tx: -3%; HT1080NT lethal: 16%; HepG2 tox: -23%; TGFb SMAD3 inh: -1%; IL1B secr inh: 34

Results for Cc1cc(Br)ccc1NC(=O)CN(C)C(=O)c1cc([N+](=O)[O-])ccc1N1CCOCC1 ?
Giardia kill: 9; HT1080 IDH1KD tx: -3%; HT1080NT lethal: -5%; HepG2 tox: -3%; TGFb SMAD3 inh: -4%; IL1B secr inh: -59*

Results for O=C(N/N=C/c1ccc(-c2cccc([N+](=O)[O-])c2)o1)c1ccc([N+](=O)[O-])cc1 ?
Giardia kill: 19; HT1080 IDH1KD tx: -11%; HT1080NT lethal: -4%; HepG2 tox: 15%; TGFb SMAD3 inh: 5%; IL1B secr inh: -51*

How did Cc1ccc(C(C)(C)C)cc1S(=O)(=O)Nc1nc2ccccc2nc1Cl do in these assays?
Giardia kill: -22; HT1080 IDH1KD tx: 1%; HT1080NT lethal: -20%; HepG2 tox: -44%; TGFb SMAD3 inh: inconclusive; IL1B secr inh: -14

Results for CSc1ccc(C(=O)C2CCCN(Cc3cccn3-c3cccnc3)C2)cc1 (stereo not drawn) ?
Giardia kill: 9; HT1080 IDH1KD tx: -20%; HT1080NT lethal: inconclusive; HepG2 tox: -10%; TGFb SMAD3 inh: inconclusive; IL1B secr inh: -96*

How did O=C(Nc1ccc(C(=O)N2CCCCC2)cc1)c1ccccc1Br do in these assays?
Giardia kill: 3; HT1080 IDH1KD tx: 5%; HT1080NT lethal: 12%; HepG2 tox: -14%; TGFb SMAD3 inh: -3%; IL1B secr inh: -6

How did O=C(/C=C/c1ccccc1Cl)Nc1ccncc1 do in these assays?
Giardia kill: 14; HT1080 IDH1KD tx: 1%; HT1080NT lethal: 4%; HepG2 tox: 0%; TGFb SMAD3 inh: 0%; IL1B secr inh: -22

Results for Cc1cccc(N2C(=O)C(Oc3ccc(Cl)cc3Cl)C2C=O)c1C (stereo not drawn) ?
Giardia kill: -13; HT1080 IDH1KD tx: inconclusive; HT1080NT lethal: 9.2µM*; HepG2 tox: -72%; TGFb SMAD3 inh: inconclusive; IL1B secr inh: -89*

How did Cc1cccc(N2CCN(C(=O)N3CCOCC3)CC2)c1C do in these assays?
Giardia kill: -10; HT1080 IDH1KD tx: inconclusive; HT1080NT lethal: 16µM*; HepG2 tox: 5%; TGFb SMAD3 inh: -2%; IL1B secr inh: 60

What do the screens show for `O=C(NCCCN1CCCC1=O)c1cn(-c2ccccc2)nc1-c1ccccc1`?
Giardia kill: 15; HT1080 IDH1KD tx: 0%; HT1080NT lethal: -1%; HepG2 tox: -2%; TGFb SMAD3 inh: 17%; IL1B secr inh: 8

Results for Cc1cc(C)cc(NC(=O)NC(C)C2CCCO2)c1 (stereo not drawn) ?
Giardia kill: -23; HT1080 IDH1KD tx: 14%; HT1080NT lethal: 23%; HepG2 tox: -15%; TGFb SMAD3 inh: 9%; IL1B secr inh: -3

How did CCN1CCN(Cc2ccc(NC(=O)c3ccc(C)c(NC(=O)c4ccnnc4)c3)cc2C(F)(F)F)CC1 do in these assays?
Giardia kill: -10; HT1080 IDH1KD tx: 4%; HT1080NT lethal: 6%; HepG2 tox: 10%; TGFb SMAD3 inh: -22%; IL1B secr inh: 10
